# In PubChem BioAssay (EPA / NIEHS):
# The source made the active and inactive calls. How the source made its calls: active means hit-call score of the fitted dose curve at least 0.9, where 1 is the maximum; inactive means score below 0.9.
# Tests used:
# Details in all cases: mRNA level, 48 h; actives raise or lower the signal
# [1] = read-out: Cytochrome P450 (CYP1A2), CYP1A2 (gene 1544); assay: LTEA_HepaRG_CYP1A2: Life Technologies and Expression Analysis (LTEA) Assay for Cytochrome P450 (CYP1A2) using HepaRG (AID 2283479);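 on AC50: TaqMan qRT-PCR transcript level normalized to ACTB GAPDH and POLR2A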
# Outline: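 CYP1A2 transcript measured by TaqMan qRT-PCR against three housekeeping genes after 48-hour chemical exposure of HepaRG cells. Eight-point half-log series topping at 100 uM in 0.5% DMSO, duplicates; gain or loss fitted relative to vehicle.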
# [2] = read-out: cysteine-aspartic acid protease (CASP8), CASP8 (gene 841); assay: LTEA_HepaRG_CASP8: Life Technologies and Expression Analysis (LTEA) Assay for cysteine-aspartic acid protease (CASP8) using HepaRG (AID 2283480)
# Outline: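 HepaRG, 48 h exposure, duplicate wells; 8 conc, half-log from 100 uM, 0.5% DMSO. Serum-free induction medium. CASP8 mRNA by TaqMan qRT-PCR, norm. ACTB/GAPDH/POLR2A; gain/loss fitted vs DMSO.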
# [3] = read-out: Cytochrome P450 (CYP2B6), CYP2B6 (gene 1555); assay: LTEA_HepaRG_CYP2B6: Life Technologies and Expression Analysis (LTEA) Assay for Cytochrome P450 (CYP2B6) using HepaRG (AID 2283481)
# Outline: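 CYP2B6 transcript level quantified by qRT-PCR against three housekeeping genes, fitted bidirectionally relative to DMSO. HepaRG cultures received chemicals for 48 h, 8-point half-log series from 100 uM in 0.5% DMSO, duplicate wells, serum-free induction medium.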
# [4] = read-out: Cytochrome P450 2C19 (Homo sapiens) (UniProt P33261); assay: LTEA_HepaRG_CYP2C19: Life Technologies and Expression Analysis (LTEA) Assay for CYP2C19 using HepaRG (AID 2283482)
# Outline: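 CYP2C19 transcript levels by qRT-PCR, normalized to three housekeeping genes, in HepaRG cells after 48 h chemical exposure. Eight-point half-log series topping at 100 uM, 0.5% DMSO vehicle. Increases and decreases both fitted against DMSO.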
# CYP2C8 (gene 1558) = assay: LTEA_HepaRG_CYP2C8: Life Technologies and Expression Analysis (LTEA) Assay for CYP2C8 using HepaRG (AID 2283483)
# Outline: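 CYP2C8 mRNA induction or loss, by qRT-PCR normalized to ACTB/GAPDH/POLR2A, is read in HepaRG cells after 48 h treatment. Concentrations run from 100 uM down in half-log dilutions, with 0.5% DMSO as vehicle and baseline.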
# CYP2C9 (gene 1559) = assay: LTEA_HepaRG_CYP2C9: Life Technologies and Expression Analysis (LTEA) Assay for CYP2C9 using HepaRG (AID 2283484)
# Outline: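 Cells plated 48 h, switched to serum-free induction medium, then treated in duplicate for 48 h at eight concentrations (max 100 uM, 0.5% DMSO). RNA then analysed by qRT-PCR for CYP2C9; curves fitted in both directions relative to DMSO.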
# CYP4A11 (gene 1579) = assay: LTEA_HepaRG_CYP4A11: Life Technologies and Expression Analysis (LTEA) Assay for CYP4A11 using HepaRG (AID 2283486)
# Outline: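 Readout is CYP4A11 transcript level by qRT-PCR, normalized to three housekeeping genes and fitted bidirectionally against 0.5% DMSO. Human HepaRG cells were treated 48 h, in duplicate, with an 8-point half-log series topping at 100 uM.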
# [5] = read-out: Cytochrome P450 3A4 (Homo sapiens) (UniProt P08684); assay: LTEA_HepaRG_CYP3A4: Life Technologies and Expression Analysis (LTEA) Assay for CYP3A4 using HepaRG (AID 2283487)
# Outline: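 HepaRG, 48 h exposure, 8-pt CRC from 100 uM (half-log), 0.5% DMSO, duplicates; serum-free induction medium. Readout: CYP3A4 mRNA, qRT-PCR, ACTB/GAPDH/POLR2A normalization. Bidirectional fit vs DMSO.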
# [6] = read-out: DNA damage-inducible transcript 3 (DDIT3), DDIT3 (gene 1649); assay: LTEA_HepaRG_DDIT3: Life Technologies and Expression Analysis (LTEA) Assay for DNA damage-inducible transcript 3 (DDIT3) using HepaRG (AID 2283488)
# Outline: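 Changes in DDIT3 transcript, in either direction relative to 0.5% DMSO vehicle, were quantified by TaqMan qRT-PCR after 48 h chemical exposure of HepaRG cells at 8 concentrations, maximum 100 uM.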
# [7] = read-out: Pro-epidermal growth factor (Homo sapiens) (UniProt P01133); assay: LTEA_HepaRG_EGF: Life Technologies and Expression Analysis (LTEA) Assay for Epidermal growth factor (EGF) using HepaRG (AID 2283489)
# Outline: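 EGF transcript measured by Fluidigm TaqMan qRT-PCR with three housekeeping genes for normalization, 48 h after dosing HepaRG cultures in duplicate (top 100 uM, half-log steps, 0.5% DMSO vehicle). Gain or loss relative to DMSO fitted.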
# [8] = read-out: Early growth response protein 1 (EGR1) transcription factor, EGR1 (gene 1958); assay: LTEA_HepaRG_EGR1: Life Technologies and Expression Analysis (LTEA) Assay for Early growth response protein 1 (EGR1) transcription factor using HepaRG (AID 2283490)
# Outline: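 Read-out is EGR1 mRNA level by qRT-PCR, normalized to three housekeeping genes and analysed for gain or loss of signal against 0.5% DMSO. Source cells: human HepaRG, treated 48 h at up to 100 uM in half-log dilutions.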
# [9] = read-out: Ezrin (EZR), EZR (gene 7430); assay: LTEA_HepaRG_EZR: Life Technologies and Expression Analysis (LTEA) Assay for Ezrin (EZR) using HepaRG (AID 2283491)
# Outline: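 Read-out is EZR transcript level by qRT-PCR, normalized to three housekeeping genes and fitted bidirectionally against the DMSO control. Human HepaRG cells received test chemicals for 48 h at eight half-log concentrations up to 100 uM in 0.5% DMSO.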
# CYP3A5 (gene 1577) = assay: LTEA_HepaRG_CYP3A5: Life Technologies and Expression Analysis (LTEA) Assay for CYP3A5 using HepaRG (AID 2283493)
# Outline: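 mRNA induction or loss of CYP3A5 assessed in HepaRG after 48 h dosing, 100 uM top concentration, duplicate wells; TaqMan qRT-PCR with ACTB, GAPDH, POLR2A normalization; 0.5% DMSO as negative control.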
# [10] = read-out: Fatty Acid-Binding Protein 1 (FABP1), FABP1 (gene 2168); assay: LTEA_HepaRG_FABP1: Life Technologies and Expression Analysis (LTEA) Assay for Fatty Acid-Binding Protein 1 (FABP1) using HepaRG (AID 2283494)
# Outline: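 HepaRG, 48 h post-plating switched to serum-free induction medium, then dosed 48 h (duplicate, 8 pts, ≤100 uM, 0.5% DMSO). RNA → Fluidigm TaqMan qRT-PCR, FABP1 normed to ACTB/GAPDH/POLR2A. Bidirectional curve fit vs DMSO.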
# [11] = read-out: Cytochrome P450 4A22 (Homo sapiens) (UniProt Q5TCH4); assay: LTEA_HepaRG_CYP4A22: Life Technologies and Expression Analysis (LTEA) Assay for Cytochrome P450 4A22 (CYP4A22) using HepaRG (AID 2283495)
# Outline: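 Gene expression measured by qRT-PCR against three housekeeping genes (ACTB, GAPDH, POLR2A), with gain or loss fitted relative to 0.5% DMSO vehicle. HepaRG cultures received 48 h chemical treatment, top concentration 100 uM, half-log steps, duplicate wells.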
# [12] = read-out: Cytochrome P450 7A1 (Homo sapiens) (UniProt P22680); assay: LTEA_HepaRG_CYP7A1: Life Technologies and Expression Analysis (LTEA) Assay for Cytochrome P450 7A1 (CYP7A1) using HepaRG (AID 2283496)
# Outline: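 Gene expression endpoint in human HepaRG liver cells treated for 48 h with test chemicals (up to 100 uM, 0.5% DMSO). Values come from bidirectional concentration-response fitting versus DMSO.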
# [13] = read-out: Glutathione S-Transferase (GSTA2), GSTA2 (gene 2939); assay: LTEA_HepaRG_GSTA2: Life Technologies and Expression Analysis (LTEA) Assay for Glutathione S-Transferase (GSTA2) using HepaRG (AID 2283497)
# Outline: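 HepaRG, 48 h dosing, 8-pt half-log CRC from 100 uM, 0.5% DMSO vehicle, n=2; RNA → Fluidigm TaqMan qRT-PCR; GSTA2 vs ACTB/GAPDH/POLR2A; gain/loss fit vs DMSO.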
# [14] = read-out: Glutamate-cysteine ligase catalytic (GCLC), GCLC (gene 2729); assay: LTEA_HepaRG_GCLC: Life Technologies and Expression Analysis (LTEA) Assay for Glutamate-cysteine ligase catalytic (GCLC) using HepaRG (AID 2283498)
# Outline: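 Read-out is GCLC transcript level by Fluidigm-based TaqMan qRT-PCR, normalized to three housekeeping genes and fitted in both directions relative to 0.5% DMSO. Human HepaRG cells received chemicals for 48 h, up to 100 uM.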
# CYP2E1 (gene 1571) = assay: LTEA_HepaRG_CYP2E1: Life Technologies and Expression Analysis (LTEA) Assay for CYP2E1 using HepaRG (AID 2283485)
# Outline: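 Differentiated HepaRG cells were treated in duplicate for 48 h with chemicals in 0.5% DMSO, from 100 uM downward in half-log dilutions. RNA was then analysed by qRT-PCR for CYP2E1 induction or loss.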
# Chain of Cytochrome P450 2C19 (Homo sapiens) (P33261 whole entry, looked up): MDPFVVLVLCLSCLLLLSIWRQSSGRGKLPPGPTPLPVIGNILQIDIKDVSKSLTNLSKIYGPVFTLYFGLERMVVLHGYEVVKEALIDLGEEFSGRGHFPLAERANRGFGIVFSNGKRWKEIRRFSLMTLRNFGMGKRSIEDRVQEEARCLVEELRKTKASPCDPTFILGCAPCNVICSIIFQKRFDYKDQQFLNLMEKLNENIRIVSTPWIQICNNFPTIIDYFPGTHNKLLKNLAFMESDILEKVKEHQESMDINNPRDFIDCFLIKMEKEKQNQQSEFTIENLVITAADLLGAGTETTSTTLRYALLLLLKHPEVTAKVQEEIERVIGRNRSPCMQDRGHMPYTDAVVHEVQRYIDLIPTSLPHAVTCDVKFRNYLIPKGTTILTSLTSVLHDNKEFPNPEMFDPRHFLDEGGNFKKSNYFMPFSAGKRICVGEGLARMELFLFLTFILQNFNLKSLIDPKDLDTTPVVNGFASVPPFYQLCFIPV
# Chain of Cytochrome P450 3A4 (Homo sapiens) (P08684 whole entry, looked up): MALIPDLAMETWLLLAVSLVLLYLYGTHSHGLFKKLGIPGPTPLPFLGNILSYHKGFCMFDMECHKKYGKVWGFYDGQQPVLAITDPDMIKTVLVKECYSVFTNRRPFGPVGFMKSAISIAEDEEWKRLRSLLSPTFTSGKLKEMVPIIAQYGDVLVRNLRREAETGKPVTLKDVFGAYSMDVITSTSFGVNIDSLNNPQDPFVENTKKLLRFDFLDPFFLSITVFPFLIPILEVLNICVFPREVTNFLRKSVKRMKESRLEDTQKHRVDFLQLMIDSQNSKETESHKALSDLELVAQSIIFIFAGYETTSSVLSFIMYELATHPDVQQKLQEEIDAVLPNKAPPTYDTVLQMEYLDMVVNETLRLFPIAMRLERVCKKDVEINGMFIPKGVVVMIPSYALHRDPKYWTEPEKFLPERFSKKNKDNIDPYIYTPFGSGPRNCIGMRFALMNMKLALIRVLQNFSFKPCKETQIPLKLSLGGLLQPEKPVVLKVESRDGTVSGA
structure (smiles),measurement,setting,value
O=C(CCCCCCCCc1cccnc1)N1CCC(C=C(c2ccccc2)c2ccccc2)CC1,AC50,[1],17 µM (active)
same,outcome,[2],inactive
same,AC50,[3],12.3 µM (active)
same,AC50,[4],34.9 µM (active)
same,AC50,CYP2C8 (gene 1558),29.7 µM (active)
same,AC50,CYP2C9 (gene 1559),31.2 µM (active)
same,AC50,CYP4A11 (gene 1579),12.6 µM (active)
same,AC50,[5],32 µM (active)
same,AC50,[6],22.1 µM (active)
same,outcome,[7],inactive
same,AC50,[8],12.2 µM (active)
same,AC50,[9],13.1 µM (active)
same,outcome,CYP3A5 (gene 1577),inactive
same,AC50,[10],26.9 µM (active)
same,AC50,[11],22.7 µM (active)
same,AC50,[12],27.1 µM (active)
same,AC50,[13],28.7 µM (active)
same,AC50,[14],12.5 µM (active)
Cn1c(=O)cc(Oc2ccc(F)cc2F)c2cnc(NCC(C)(C)O)nc21,AC50,[1],16 µM (active)
same,outcome,[2],inactive
same,AC50,[3],6.6 µM (active)
same,AC50,[4],14.6 µM (active)
same,outcome,CYP2C8 (gene 1558),inactive
same,outcome,CYP2C9 (gene 1559),inactive
same,AC50,CYP4A11 (gene 1579),50 µM (active)
same,AC50,[5],50 µM (active)
same,outcome,[6],inactive
same,outcome,[7],inactive
same,outcome,[8],inactive
same,outcome,[9],inactive
same,AC50,CYP3A5 (gene 1577),50 µM (active)
same,outcome,[10],inactive
same,outcome,[11],inactive
same,outcome,[12],inactive
same,outcome,[13],inactive
same,outcome,[14],inactive
CC/C(=C\C(=N/O)C(N)=O)C(C)[N+](=O)[O-] (stereo unspecified),AC50,[1],26.5 µM (active)
same,outcome,[2],inactive
same,outcome,[3],inactive
same,outcome,[4],inactive
same,outcome,CYP2C8 (gene 1558),inactive
same,outcome,CYP2C9 (gene 1559),inactive
same,outcome,CYP2E1 (gene 1571),inactive
same,outcome,CYP4A11 (gene 1579),inactive
same,outcome,[5],inactive
same,outcome,[6],inactive
same,outcome,[7],inactive
same,outcome,[8],inactive
same,outcome,[9],inactive
same,outcome,CYP3A5 (gene 1577),inactive
same,outcome,[10],inactive
same,outcome,[11],inactive
same,outcome,[12],inactive
same,outcome,[13],inactive
same,outcome,[14],inactive
CC(C)CCO,outcome,[1],inactive
same,outcome,[2],inactive
same,outcome,[3],inactive
same,outcome,[4],inactive
same,outcome,CYP2C8 (gene 1558),inactive
same,outcome,CYP2C9 (gene 1559),inactive
same,outcome,CYP2E1 (gene 1571),inactive
same,outcome,CYP4A11 (gene 1579),inactive
same,outcome,[5],inactive
same,outcome,[6],inactive
same,outcome,[8],inactive
same,outcome,[9],inactive
same,outcome,CYP3A5 (gene 1577),inactive
same,outcome,[10],inactive
same,outcome,[13],inactive
same,outcome,[14],inactive
